Common to all, as to experiment: DAPPL (digital affinity profiling via proximity ligation, sequencing); 10 mM Tris-HCl pH 7.5, 50 mM NaCl, 1 mM DTT, 4% glycerol, room temperature, 30 min; GST-TFs on glutathione beads, 16-mer random dsDNA library, 0.1% formaldehyde crosslink after washing; high values mean tight binding
In one test the target is T1, FLI1 (Homo sapiens, UniProt Q01543 1-452).
T1 sequence: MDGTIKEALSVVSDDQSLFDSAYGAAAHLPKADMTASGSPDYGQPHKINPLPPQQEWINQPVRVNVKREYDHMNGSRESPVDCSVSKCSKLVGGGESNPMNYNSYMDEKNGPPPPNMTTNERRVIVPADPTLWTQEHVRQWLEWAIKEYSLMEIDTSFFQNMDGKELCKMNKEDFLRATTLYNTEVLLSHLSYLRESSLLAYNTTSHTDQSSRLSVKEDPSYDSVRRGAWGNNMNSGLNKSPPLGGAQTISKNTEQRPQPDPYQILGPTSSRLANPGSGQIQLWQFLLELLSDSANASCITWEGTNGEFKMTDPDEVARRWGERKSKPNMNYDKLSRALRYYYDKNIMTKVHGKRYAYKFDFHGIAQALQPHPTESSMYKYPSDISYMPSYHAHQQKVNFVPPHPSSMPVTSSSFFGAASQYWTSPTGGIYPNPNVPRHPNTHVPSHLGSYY
To be noted: protein: recombinant; tags: N-terminal GST; dsDNA, one strand shown. In outline: (§1)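 Pools of DNA-barcoded human transcription factors, expressed in yeast as GST fusions on glutathione beads and combined with a tag-only sample, were incubated with 200 nmole of a 16-mer random double-stranded DNA library. Incubation took 30 min at room temperature in Tris/NaCl/DTT/glycerol buffer and was followed by washing, 0.1% formaldehyde crosslinking, proximity ligation (BsaI/T4 ligase, 1 h, 37 °C), PCR amplification and sequencing on an Illumina NextSeq500. Binding signal is the ratio of a hexamer's read frequency for a factor to its frequency for the tag-only sample.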

A further test concerns the target T2, ELK1 (Homo sapiens, UniProt P19419 1-428).
T2 sequence: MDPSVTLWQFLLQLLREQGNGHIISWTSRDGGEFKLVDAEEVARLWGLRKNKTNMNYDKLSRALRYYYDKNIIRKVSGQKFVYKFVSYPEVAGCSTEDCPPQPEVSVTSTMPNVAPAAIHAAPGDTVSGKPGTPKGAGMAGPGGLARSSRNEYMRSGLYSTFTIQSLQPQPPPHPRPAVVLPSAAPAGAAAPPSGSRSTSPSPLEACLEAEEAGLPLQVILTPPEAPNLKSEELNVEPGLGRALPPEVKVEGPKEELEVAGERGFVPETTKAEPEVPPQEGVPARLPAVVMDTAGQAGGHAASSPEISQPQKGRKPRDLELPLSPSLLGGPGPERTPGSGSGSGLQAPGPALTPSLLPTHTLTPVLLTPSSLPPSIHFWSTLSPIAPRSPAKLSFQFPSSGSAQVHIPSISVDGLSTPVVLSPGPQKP
The note with it: protein: recombinant; tags: N-terminal GST; dsDNA, one strand shown. The essentials: as §1

The target in the next test is T3, GABPA (Homo sapiens, UniProt Q06546 1-454).
T3 sequence: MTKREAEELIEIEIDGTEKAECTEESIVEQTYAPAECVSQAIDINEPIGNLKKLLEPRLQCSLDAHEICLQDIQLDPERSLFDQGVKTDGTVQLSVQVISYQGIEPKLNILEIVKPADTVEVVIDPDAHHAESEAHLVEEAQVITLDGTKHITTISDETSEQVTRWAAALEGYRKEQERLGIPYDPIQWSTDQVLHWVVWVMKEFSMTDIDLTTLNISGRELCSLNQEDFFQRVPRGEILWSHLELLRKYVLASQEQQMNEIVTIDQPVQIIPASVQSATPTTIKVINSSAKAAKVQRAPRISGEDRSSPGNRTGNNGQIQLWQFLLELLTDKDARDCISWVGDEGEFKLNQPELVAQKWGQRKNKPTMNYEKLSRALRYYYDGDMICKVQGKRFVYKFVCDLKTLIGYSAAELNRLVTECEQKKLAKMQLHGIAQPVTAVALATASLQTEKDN
To be noted: protein: recombinant; tags: N-terminal GST; dsDNA, one strand shown. In outline:
as §1

For a further test, the target named is T4, ERG (Homo sapiens, UniProt P11308 1-479).
T4 sequence: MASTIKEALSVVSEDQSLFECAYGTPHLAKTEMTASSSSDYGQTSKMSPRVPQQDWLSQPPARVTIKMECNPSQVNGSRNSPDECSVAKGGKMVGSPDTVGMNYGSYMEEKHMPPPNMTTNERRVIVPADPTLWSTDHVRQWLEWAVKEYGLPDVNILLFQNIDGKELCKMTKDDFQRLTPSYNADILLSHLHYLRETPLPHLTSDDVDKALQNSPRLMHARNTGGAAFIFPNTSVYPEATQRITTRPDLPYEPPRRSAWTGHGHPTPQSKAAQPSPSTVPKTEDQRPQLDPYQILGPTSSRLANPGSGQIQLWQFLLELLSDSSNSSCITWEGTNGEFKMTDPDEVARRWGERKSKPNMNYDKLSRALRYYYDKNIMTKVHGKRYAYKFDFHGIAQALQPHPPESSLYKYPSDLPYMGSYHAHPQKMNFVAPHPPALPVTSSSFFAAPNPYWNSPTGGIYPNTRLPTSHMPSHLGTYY
To be noted: protein: recombinant; tags: N-terminal GST; dsDNA, one strand shown. The essentials:
as §1

The target of a further test is ELF1 (Homo sapiens, UniProt P32519 1-619). The note with it: protein: recombinant; tags: N-terminal GST; dsDNA, one strand shown. The essentials:
as §1

The next test concerns the target T5, EHF (Homo sapiens, UniProt Q9NZC4 1-300).
T5 sequence: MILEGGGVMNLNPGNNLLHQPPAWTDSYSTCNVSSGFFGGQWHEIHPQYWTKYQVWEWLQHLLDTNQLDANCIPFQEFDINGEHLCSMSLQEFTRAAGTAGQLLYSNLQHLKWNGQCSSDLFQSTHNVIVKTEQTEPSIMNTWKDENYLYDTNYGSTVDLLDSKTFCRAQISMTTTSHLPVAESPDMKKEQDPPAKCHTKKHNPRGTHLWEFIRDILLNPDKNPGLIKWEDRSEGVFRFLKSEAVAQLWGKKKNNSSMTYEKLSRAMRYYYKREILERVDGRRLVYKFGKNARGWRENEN
To be noted: protein: recombinant; tags: N-terminal GST; dsDNA, one strand shown. In outline: as §1

The target of another test is SPIB (Homo sapiens, UniProt Q01892 1-262). The note with it: protein: recombinant; tags: N-terminal GST; dsDNA, one strand shown. In outline:
as §1

The next test concerns the target T6, ELK3 (Homo sapiens, UniProt P41970 1-407).
T6 sequence: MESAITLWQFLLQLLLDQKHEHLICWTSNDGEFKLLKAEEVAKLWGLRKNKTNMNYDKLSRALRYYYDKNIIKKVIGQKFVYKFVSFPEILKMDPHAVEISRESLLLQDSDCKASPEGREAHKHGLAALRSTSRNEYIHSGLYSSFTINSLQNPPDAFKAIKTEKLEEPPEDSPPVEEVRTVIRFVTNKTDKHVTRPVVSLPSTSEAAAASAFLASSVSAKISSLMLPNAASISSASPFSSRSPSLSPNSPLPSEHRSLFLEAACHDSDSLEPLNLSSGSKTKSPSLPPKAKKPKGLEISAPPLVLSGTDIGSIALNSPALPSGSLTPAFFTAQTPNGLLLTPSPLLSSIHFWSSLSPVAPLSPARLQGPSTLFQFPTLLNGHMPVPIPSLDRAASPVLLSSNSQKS
The note with it: protein: recombinant; tags: N-terminal GST; dsDNA, one strand shown. In outline:
as §1

The next test addresses T7, FEV (Homo sapiens, UniProt Q99581 1-238).
T7 sequence: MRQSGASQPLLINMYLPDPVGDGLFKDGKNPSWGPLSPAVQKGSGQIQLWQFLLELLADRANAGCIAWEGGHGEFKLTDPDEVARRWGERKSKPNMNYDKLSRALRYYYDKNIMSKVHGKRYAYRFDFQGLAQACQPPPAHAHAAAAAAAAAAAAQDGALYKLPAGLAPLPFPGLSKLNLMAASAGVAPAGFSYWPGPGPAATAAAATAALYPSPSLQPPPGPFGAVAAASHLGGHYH
To be noted: protein: recombinant; tags: N-terminal GST; dsDNA, one strand shown. In outline: as §1

A further test deals with ETV5 (Homo sapiens, UniProt P41161 1-510). The note with it: protein: recombinant; tags: N-terminal GST; dsDNA, one strand shown. The essentials: as §1
Sequence of ETV5 (P41161 whole entry): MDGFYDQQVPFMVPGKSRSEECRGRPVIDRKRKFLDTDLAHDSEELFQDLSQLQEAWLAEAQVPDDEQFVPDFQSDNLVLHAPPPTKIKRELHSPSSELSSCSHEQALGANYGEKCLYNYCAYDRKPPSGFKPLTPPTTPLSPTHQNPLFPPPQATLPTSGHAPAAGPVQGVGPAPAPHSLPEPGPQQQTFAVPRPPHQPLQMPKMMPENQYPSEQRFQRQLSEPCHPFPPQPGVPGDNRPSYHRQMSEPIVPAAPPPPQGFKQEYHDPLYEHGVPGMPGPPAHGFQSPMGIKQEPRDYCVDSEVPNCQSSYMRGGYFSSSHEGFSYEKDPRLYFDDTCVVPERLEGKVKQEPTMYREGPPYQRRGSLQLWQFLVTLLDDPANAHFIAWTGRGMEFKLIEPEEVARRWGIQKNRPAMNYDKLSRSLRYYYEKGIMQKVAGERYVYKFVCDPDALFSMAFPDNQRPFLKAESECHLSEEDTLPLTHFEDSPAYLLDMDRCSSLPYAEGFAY
The target in a further test is HSF1 (Homo sapiens, UniProt Q00613 1-529). The note with it: protein: recombinant; tags: N-terminal GST; chain copies: 3; dsDNA, one strand shown. In outline: as §1
Sequence of HSF1 (Q00613 whole entry): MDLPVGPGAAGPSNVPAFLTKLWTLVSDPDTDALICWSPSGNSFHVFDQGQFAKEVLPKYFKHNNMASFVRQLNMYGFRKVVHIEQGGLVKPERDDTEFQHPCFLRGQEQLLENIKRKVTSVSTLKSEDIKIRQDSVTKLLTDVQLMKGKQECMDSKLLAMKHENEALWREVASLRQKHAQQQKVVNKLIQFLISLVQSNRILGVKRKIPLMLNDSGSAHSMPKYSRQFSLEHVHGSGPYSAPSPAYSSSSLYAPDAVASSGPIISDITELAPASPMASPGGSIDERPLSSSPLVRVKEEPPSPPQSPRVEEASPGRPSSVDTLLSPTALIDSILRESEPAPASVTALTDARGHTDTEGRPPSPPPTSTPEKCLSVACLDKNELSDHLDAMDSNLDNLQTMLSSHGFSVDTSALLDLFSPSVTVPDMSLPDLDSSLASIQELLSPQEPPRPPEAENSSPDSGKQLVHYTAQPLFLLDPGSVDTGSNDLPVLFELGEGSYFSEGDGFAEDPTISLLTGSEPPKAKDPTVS
The target in a further test is T8, SPIC (Homo sapiens, UniProt Q8N5J4 1-248).
T8 sequence: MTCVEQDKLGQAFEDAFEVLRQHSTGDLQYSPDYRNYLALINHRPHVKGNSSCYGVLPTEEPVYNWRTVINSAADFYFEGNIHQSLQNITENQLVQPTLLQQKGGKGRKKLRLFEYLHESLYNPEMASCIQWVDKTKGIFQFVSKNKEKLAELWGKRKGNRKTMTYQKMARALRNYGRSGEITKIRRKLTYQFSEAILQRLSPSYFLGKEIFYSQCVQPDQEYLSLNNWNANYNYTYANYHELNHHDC
The note with it: protein: recombinant; tags: N-terminal GST; dsDNA, one strand shown. The essentials: as §1

Another test addresses ELF4 (Homo sapiens, UniProt Q99607 1-663). The note with it: protein: recombinant; tags: N-terminal GST; dsDNA, one strand shown. In outline: as §1
A further test addresses T9, ELK4 (Homo sapiens, UniProt P28324-2 1-405).
T9 sequence: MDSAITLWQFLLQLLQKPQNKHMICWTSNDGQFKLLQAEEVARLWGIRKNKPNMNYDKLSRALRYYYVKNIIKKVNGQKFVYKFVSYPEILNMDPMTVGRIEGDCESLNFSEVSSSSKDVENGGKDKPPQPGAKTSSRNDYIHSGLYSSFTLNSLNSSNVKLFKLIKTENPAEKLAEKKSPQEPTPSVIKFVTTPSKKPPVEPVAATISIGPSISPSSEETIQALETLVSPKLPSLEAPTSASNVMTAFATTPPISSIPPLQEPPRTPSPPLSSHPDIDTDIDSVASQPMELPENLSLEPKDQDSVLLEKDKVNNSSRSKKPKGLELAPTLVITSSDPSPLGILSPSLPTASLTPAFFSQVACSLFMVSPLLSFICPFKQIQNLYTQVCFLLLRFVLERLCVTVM
To be noted: protein: recombinant; tags: N-terminal GST; dsDNA, one strand shown. The essentials:
as §1

The target of another test is T10, ETV2 (Homo sapiens, UniProt O00321 1-342).
T10 sequence: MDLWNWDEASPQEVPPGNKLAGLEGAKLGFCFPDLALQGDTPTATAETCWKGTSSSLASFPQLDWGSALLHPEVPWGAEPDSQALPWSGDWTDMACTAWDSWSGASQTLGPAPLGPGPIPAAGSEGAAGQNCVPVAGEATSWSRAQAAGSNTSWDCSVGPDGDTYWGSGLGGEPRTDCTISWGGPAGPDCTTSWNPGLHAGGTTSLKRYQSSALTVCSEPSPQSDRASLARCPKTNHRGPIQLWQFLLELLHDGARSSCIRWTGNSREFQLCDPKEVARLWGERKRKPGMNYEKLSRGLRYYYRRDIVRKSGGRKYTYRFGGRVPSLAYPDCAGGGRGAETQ
To be noted: protein: recombinant; tags: N-terminal GST; dsDNA, one strand shown. In outline: as §1

For another test, the target named is T11, ELF3 (Homo sapiens, UniProt P78545 1-371).
T11 sequence: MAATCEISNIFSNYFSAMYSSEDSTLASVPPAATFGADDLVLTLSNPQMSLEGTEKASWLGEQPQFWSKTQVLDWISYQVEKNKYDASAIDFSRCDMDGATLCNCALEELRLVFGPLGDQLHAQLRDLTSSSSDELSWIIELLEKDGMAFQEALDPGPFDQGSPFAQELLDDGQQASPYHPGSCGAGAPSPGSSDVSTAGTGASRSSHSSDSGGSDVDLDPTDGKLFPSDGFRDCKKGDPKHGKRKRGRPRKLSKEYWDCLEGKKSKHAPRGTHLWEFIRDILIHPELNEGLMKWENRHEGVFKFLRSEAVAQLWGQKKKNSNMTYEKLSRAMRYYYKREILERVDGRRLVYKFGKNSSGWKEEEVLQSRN
The note with it: protein: recombinant; tags: N-terminal GST; dsDNA, one strand shown. In outline: as §1

Another test has as its target CRX (Homo sapiens, UniProt O43186 1-299). To be noted: protein: recombinant; tags: N-terminal GST; dsDNA, one strand shown. The essentials: as §1
The target in the next test is ETV1 (Homo sapiens, UniProt P50549 1-477). The note with it: protein: recombinant; tags: N-terminal GST; dsDNA, one strand shown. The essentials: as §1
Sequence of ETV1 (P50549 whole entry): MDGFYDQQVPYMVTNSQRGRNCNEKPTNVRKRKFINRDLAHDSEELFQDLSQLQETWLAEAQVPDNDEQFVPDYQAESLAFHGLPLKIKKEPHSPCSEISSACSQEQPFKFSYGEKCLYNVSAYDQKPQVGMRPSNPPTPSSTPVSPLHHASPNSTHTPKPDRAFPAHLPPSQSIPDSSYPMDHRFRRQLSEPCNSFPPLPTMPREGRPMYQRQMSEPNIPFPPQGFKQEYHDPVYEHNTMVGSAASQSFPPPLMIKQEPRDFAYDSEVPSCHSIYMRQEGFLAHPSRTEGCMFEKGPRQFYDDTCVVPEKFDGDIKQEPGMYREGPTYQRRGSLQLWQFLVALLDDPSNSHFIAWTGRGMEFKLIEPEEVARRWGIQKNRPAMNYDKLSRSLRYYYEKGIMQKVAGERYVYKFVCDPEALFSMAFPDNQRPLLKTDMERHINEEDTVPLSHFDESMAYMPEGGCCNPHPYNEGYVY

Sequence of SPIB (Q01892 whole entry): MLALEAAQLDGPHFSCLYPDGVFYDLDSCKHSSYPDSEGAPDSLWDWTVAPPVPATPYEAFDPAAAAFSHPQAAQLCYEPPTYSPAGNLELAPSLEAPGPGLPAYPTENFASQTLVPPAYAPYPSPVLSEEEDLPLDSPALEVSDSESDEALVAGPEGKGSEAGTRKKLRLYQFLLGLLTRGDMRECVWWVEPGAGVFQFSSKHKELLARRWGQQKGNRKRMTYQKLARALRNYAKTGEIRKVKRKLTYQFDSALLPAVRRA
Sequence of ELF1 (P32519 whole entry): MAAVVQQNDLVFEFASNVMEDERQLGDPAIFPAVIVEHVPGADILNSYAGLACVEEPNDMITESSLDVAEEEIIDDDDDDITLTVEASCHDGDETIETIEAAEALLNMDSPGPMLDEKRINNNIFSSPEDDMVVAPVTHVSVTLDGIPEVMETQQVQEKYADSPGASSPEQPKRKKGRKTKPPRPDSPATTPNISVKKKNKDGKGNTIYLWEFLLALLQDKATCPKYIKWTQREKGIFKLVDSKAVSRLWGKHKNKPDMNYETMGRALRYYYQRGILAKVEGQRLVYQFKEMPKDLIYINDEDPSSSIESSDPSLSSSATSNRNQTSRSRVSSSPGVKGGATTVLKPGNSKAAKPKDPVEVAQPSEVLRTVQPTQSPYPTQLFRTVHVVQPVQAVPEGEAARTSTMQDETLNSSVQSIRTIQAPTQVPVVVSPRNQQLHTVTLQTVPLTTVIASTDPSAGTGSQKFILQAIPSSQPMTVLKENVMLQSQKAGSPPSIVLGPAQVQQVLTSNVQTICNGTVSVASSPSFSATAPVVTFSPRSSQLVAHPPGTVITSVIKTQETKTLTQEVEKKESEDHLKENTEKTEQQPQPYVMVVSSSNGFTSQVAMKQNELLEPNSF
Sequence of CRX (O43186 whole entry): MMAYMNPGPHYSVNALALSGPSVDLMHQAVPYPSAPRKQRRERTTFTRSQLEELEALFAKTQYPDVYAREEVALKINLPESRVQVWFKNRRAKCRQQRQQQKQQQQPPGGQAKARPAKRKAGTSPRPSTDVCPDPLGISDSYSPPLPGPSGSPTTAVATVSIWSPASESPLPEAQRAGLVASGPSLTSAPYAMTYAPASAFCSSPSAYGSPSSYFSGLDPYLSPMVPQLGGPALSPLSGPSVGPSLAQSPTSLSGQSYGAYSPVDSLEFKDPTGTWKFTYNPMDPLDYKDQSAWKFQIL
Sequence of ELF4 (Q99607 whole entry): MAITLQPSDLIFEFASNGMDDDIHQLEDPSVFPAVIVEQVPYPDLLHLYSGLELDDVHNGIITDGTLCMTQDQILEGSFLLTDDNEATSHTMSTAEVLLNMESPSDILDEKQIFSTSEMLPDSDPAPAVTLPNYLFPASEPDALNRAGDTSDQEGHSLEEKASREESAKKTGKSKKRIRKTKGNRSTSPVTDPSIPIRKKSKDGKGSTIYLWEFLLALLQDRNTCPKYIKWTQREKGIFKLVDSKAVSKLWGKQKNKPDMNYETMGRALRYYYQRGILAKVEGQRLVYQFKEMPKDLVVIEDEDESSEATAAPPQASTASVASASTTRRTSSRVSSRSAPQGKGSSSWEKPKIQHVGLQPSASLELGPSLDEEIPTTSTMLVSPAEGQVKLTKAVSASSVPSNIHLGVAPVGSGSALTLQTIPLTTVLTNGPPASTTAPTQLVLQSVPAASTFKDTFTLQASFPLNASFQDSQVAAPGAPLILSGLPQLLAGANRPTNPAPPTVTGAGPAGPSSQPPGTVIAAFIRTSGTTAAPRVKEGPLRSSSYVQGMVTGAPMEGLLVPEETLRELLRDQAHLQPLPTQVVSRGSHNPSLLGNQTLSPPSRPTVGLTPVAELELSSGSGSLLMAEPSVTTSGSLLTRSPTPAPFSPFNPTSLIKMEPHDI

On to CGAGCA, for which the binding signal was 1.17 fold enrichment (6-mer frequency, TF over GST control) with FLI1; 1.18 fold enrichment (6-mer frequency, TF over GST control) with ELK1; 1.18 fold enrichment (6-mer frequency, TF over GST control) with GABPA; 1.13 fold enrichment (6-mer frequency, TF over GST control) in the test with ERG; 1.14 fold enrichment (6-mer frequency, TF over GST control) with ELF1; 1.05 fold enrichment (6-mer frequency, TF over GST control) with EHF. Moreover, the binding signal in the test with SPIB was 1.16 fold enrichment (6-mer frequency, TF over GST control); with ELK3, 1.14 fold enrichment (6-mer frequency, TF over GST control); in the test with FEV, 1.16 fold enrichment (6-mer frequency, TF over GST control); with ETV5, 1.1 fold enrichment (6-mer frequency, TF over GST control); in the test with HSF1, 1.38 fold enrichment (6-mer frequency, TF over GST control); with SPIC, 1.1 fold enrichment (6-mer frequency, TF over GST control). Besides, the binding signal with ELF4 was 1.13 fold enrichment (6-mer frequency, TF over GST control); in the test with ELK4, 1.17 fold enrichment (6-mer frequency, TF over GST control); with ETV2, 1.34 fold enrichment (6-mer frequency, TF over GST control); in the test with ELF3, 1.29 fold enrichment (6-mer frequency, TF over GST control); in the test with CRX, 1.04 fold enrichment (6-mer frequency, TF over GST control); with ETV1, 1.11 fold enrichment (6-mer frequency, TF over GST control).

The values above are taken from article PMC7862700, “An all-to-all approach to the identification of sequence-specific readers for epigenetic DNA modifications on cytosine”.
